Experimental data as given in PubChem BioAssay (NCI).
The panel holds about 83,000 compounds, 20% with a hit somewhere; the sample as a whole holds those more often.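 The test compound was applied at a single concentration to cells in 96-well plates for 48 hours, and percent growth was recorded.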 A number with no mark means an inactive call. Activity calls are given as the source filed them. The calls were made as follows: active = growth percent below 10; inactive = the rest.

Legend:
Assay in all cases: NCI-60 one-dose screen, 48 h (100 = growth as untreated, 0 = no growth, -100 = all killed)
SK-MEL-2 melanoma = conditions: 10 µM unless noted
EKVX NSCLC = conditions: 10 µM unless noted
SN12C renal = conditions: 10 µM unless noted
UO-31 renal = conditions: 10 µM unless noted
TK-10 renal = conditions: 10 µM unless noted
ACHN renal = conditions: 10 µM unless noted
CAKI-1 renal = conditions: 10 µM
CCRF-CEM leukemia = conditions: 10 µM unless noted
MOLT-4 leukemia = conditions: 10 µM unless noted
OVCAR-8 ovarian = conditions: 10 µM unless noted
OVCAR-5 ovarian = conditions: 10 µM unless noted
OVCAR-4 ovarian = conditions: 10 µM unless noted
SK-OV-3 ovarian = conditions: 10 µM unless noted
IGROV1 ovarian = conditions: 10 µM unless noted
OVCAR-3 ovarian = conditions: 10 µM unless noted
HS 578T breast = conditions: 10 µM unless noted
NCI/ADR-RES ovarian = conditions: 10 µM unless noted
SR leukemia = conditions: 10 µM unless noted
RPMI-8226 leukemia = conditions: 10 µM unless noted

SMILES	growth (SK-MEL-2 melanoma)	growth (EKVX NSCLC) [%]	growth (SN12C renal) [%]	growth (UO-31 renal)	growth (TK-10 renal) [%]	growth (ACHN renal) [%]	growth (CAKI-1 renal) [%]	growth (CCRF-CEM leukemia) [%]	growth (MOLT-4 leukemia)	growth (OVCAR-8 ovarian) [%]	growth (OVCAR-5 ovarian) [%]	growth (OVCAR-4 ovarian) [%]	growth (SK-OV-3 ovarian) [%]	growth (IGROV1 ovarian) [%]	growth (OVCAR-3 ovarian)	growth (HS 578T breast) [%]	growth (NCI/ADR-RES ovarian) [%]	growth (SR leukemia)	growth (RPMI-8226 leukemia)
CN(C)C(=O)c1ccccc1-n1cnc2ccccc2c1=O	107%	101	92.7	92.8%	97.6	96.3	90.1	97.4	102%	103	104	106	107	99.9	110%	108	102		
COc1cc(-c2noc(C[C@@H](NC(=O)OCc3ccccc3)C(C)C)n2)cc(OC)c1OC	99.3%	96.9	90.1	89.8%	96.1	102	100	99.9	93.9%	100	97.3	102	94.5	99.5		97.2	104	95%	106%
CCOC(=O)c1c(NCC(=O)Nc2ccc(Br)cc2)sc2c1CCCC2	68.7%	76	18.2	54.3%	81.4	14.8	27		16.8%	36.5	27.2		66.9	22		57.5	25.2	43.8%	27%
C=C(C)[C@@H]1CC[C@]2(C(=O)ON)CC[C@]3(C)[C@H](CC[C@@H]4[C@@]5(C)C/C(=C/c6ccc(Br)cc6)C(=O)C(C)(C)[C@@H]5CC[C@]43C)[C@@H]12	88.8%	60.5	71.5	63.7%	105	76	50		47.3%	68.7	86.5		98.6	90.4	78%	88.2	74.9		62.2%
Cc1nn(-c2ccc(Br)cc2)c2nc(CCl)[nH]c(=O)c12	99.9%	99.5	100	-90.1% (active)	111	94.8	96.3	83.6		102	102	116	106	97.4		108	104		-53.9% (active)
CCN1C/C(=N\S(=O)(=O)c2ccccc2)N(CC)C1=S	104%	99	98.1	89.9%	100	102	95.3		101%	99.7	103	106	118	107	119%	105	99.8	101%	
COc1ccccc1/C=C/C=N/NC1=NC2C(S1)N(C)C(=O)N2c1ccccc1 (stereo unspecified)	67.6%	39.4	20.6	35.9%	68.6	24.7	46.4	14.3	4.1% (active)	24.4	33.3	56.8	62.4	19.4	-27.2% (active)	25.5	10.4		18.9%
IP(CCCSc1n(Cc2ccc3ccccc3c2)c(-c2ccccc2)c(-c2ccccc2)[n+]1Cc1ccc2ccccc2c1)(c1ccccc1)(c1ccccc1)c1ccccc1	2.52% (active)	32	57	70.1%	66.9	87.9	77.6	32.5	46.7%	38.6	58.5	23.2		23.9	8.3% (active)	67.1	94.1	5.94% (active)	14.8%
